Data from PubChem BioAssay (NCI).
About 83,000 compounds went through this panel and 20% of them were active in at least one assay; those are over-represented in the sample as a whole.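 Values shown are percent growth following 48 h exposure of cells in 96-well plates to a single concentration of compound; below 10 was considered active.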 Unmarked numbers belong to inactive results. Calls of active or inactive are those of the source.

Columns and labels:
Assay in all cases: NCI-60 one-dose screen, 48 h (100 = growth as untreated, 0 = no growth, -100 = all killed)
Conditions in all cases: 10 µM unless noted
NCI-H23 lung = tested on: NCI-H23 lung
NCI-H226 lung = tested on: NCI-H226 lung
NCI-H322M lung = tested on: NCI-H322M lung
HOP-62 NSCLC = tested on: HOP-62 NSCLC
NCI-H460 lung = tested on: NCI-H460 lung
HOP-92 NSCLC = tested on: HOP-92 NSCLC
NCI-H522 lung = tested on: NCI-H522 lung
A549/ATCC NSCLC = tested on: A549/ATCC NSCLC
786-0 renal = tested on: 786-0 renal
COLO 205 colon = tested on: COLO 205 colon
DU-145 prostate = tested on: DU-145 prostate
K-562 leukemia = tested on: K-562 leukemia
MALME-3M melanoma = tested on: MALME-3M melanoma
MDA-MB-231 breast = tested on: MDA-MB-231 breast
RXF 393 renal = tested on: RXF 393 renal
SF-268 CNS = tested on: SF-268 CNS
SF-295 CNS = tested on: SF-295 CNS
SF-539 CNS = tested on: SF-539 CNS
UACC-257 melanoma = tested on: UACC-257 melanoma
M14 melanoma = tested on: M14 melanoma

| Compound | growth (NCI-H23 lung) | growth (NCI-H226 lung) | growth (NCI-H322M lung) | growth (HOP-62 NSCLC) | growth (NCI-H460 lung) | growth (HOP-92 NSCLC) | growth (NCI-H522 lung) | growth (A549/ATCC NSCLC) | growth (786-0 renal) | growth (COLO 205 colon) | growth (DU-145 prostate) | growth (K-562 leukemia) | growth (MALME-3M melanoma) | growth (MDA-MB-231 breast) | growth (RXF 393 renal) | growth (SF-268 CNS) | growth (SF-295 CNS) | growth (SF-539 CNS) | growth (UACC-257 melanoma) | growth (M14 melanoma) |
| --- | --- | --- | --- | --- | --- | --- | --- | --- | --- | --- | --- | --- | --- | --- | --- | --- | --- | --- | --- | --- |
| O=C(CCN1CCCCC1)c1ccc2ccccc2c1 | 103% | 92.2% | 98.4% | 108% | 103% | 92.8% | 93.5% | 102% | 111% | 112% | 98.6% | 111% | 106% | 102% | 102% | 98.2% | 99.4% | 108% | 98.5% | 107% |
| Cc1nc(Cl)c2c(n1)N(C)c1ccc(Cl)cc1C(C)C2 (stereo not given) | 92.5% | 87.7% | 97.1% | 90.4% | 92.3% | 66% | 77.8% | 84.6% | 90% | 97.3% | 105% | 77.3% | 95.6% | 77.1% | 101% | 88.9% | 91.2% | 96.5% | 88% | 86.9% |
| C[C@]12CCc3c(ccc4cc(O)ccc34)[C@@H]1CC[C@H]2O | 95.7% | 91.9% | 105% | 103% | 102% | 84.1% | 88.3% | 108% | 104% | 108% | 104% | 94.9% | 101% | 88.3% | 97.2% | 91.4% | 84.9% | 91% | 102% | 101% |
| COc1ccc(OC)c(NC=O)c1 | 101% | 103% | 111% | 98.1% | 105% | 101% | 103% | 105% | 104% | 108% | 105% | 99.8% | 107% | 106% | 103% | 99.6% | 106% | 103% | 102% | 103% |
| O=C1COCCN1c1ccc(NCc2cn(Cc3cccc4ccccc34)c3ccccc23)cc1 | 84% | 5.06% (active) | 91.5% | 84.3% | 64.4% | 72.6% | 86.3% | 87.7% | 98.8% | 93.6% | 98.7% | 84.6% | 90.1% | 101% | 43.1% | 85.3% | 89.6% | 95.6% | 78.4% | 89% |
| CC(C)=CC/C=C(/C)[C@H]1CC[C@]2(C)[C@@H]1CC[C@@H]1[C@@]3(C)CC/C(=N/O)C(C)(C)[C@@H]3CC[C@]12C | 47.5% [100 µM] | 59.7% [100 µM] | 77.3% [100 µM] | 74.2% [100 µM] | 40.5% [100 µM] | 53.1% [100 µM] | 21.3% [100 µM] | 54.9% [100 µM] | 58.7% [100 µM] | 65.8% [100 µM] | 73.7% [100 µM] | 33.9% [100 µM] | 81% [100 µM] | 50.5% [100 µM] | 61.3% [100 µM] | 72% [100 µM] | 64.2% [100 µM] | 64% [100 µM] | 59.5% [100 µM] | 61.1% [100 µM] |
| CC1(C)S[C@@H]2[C@H](NC(=O)[C@H](C(=O)O)c3cccs3)C(=O)N2[C@H]1C(=O)O | 102% | 105% | 108% | 105% | 113% | 122% | 75.8% | 102% | 97.1% | 111% | 123% | 105% | 103% | 126% | 116% | 110% | 98.4% | 100% | 96.2% | 102% |
| CC(C)C1=NOC(=O)C1=Cc1cn(-c2ccccc2)nc1-c1ccc(Br)cc1 | 85.8% | 93.7% | 90.5% | 91.3% | 83.5% | 83.1% | 86% | 98.2% | 82.9% | 97.8% | 92.9% | 43.4% | 87.7% | 91.5% | 70.3% | 102% | 96.8% | 78.5% | 100% | 76.6% |
| C=C(C)[C@@H]1CC[C@]2(C(N)=O)CC[C@]3(C)[C@H](CC[C@@H]4[C@@]5(C)C/C(=C/c6cccnc6)C(=O)C(C)(C)[C@@H]5CC[C@]43C)[C@@H]12 | 18.9% [100 µM] | 9.08% [100 µM] (active) | 12.7% [100 µM] | 3.06% [100 µM] (active) | -42.8% [100 µM] (active) | 16.8% [100 µM] | -16.8% [100 µM] (active) | 14.2% [100 µM] | 18.1% [100 µM] | -23.6% [100 µM] (active) | 24.6% [100 µM] | 6.74% [100 µM] (active) | -19.7% [100 µM] (active) | 0.809% [100 µM] (active) | -8.8% [100 µM] (active) | 39.3% [100 µM] | 6.69% [100 µM] (active) | -14.3% [100 µM] (active) | 20.8% [100 µM] | 15.7% [100 µM] |
| CC1(C)CC[C@]2(C(N)=O)CC[C@]3(C)C(=CC[C@@H]4[C@@]5(C)C/C(=C/c6ccncc6)C(=O)C(C)(C)[C@@H]5CC[C@]43C)[C@@H]2C1 | -34.4% [100 µM] (active) | -48.3% [100 µM] (active) | -100% [100 µM] (active) | -63.3% [100 µM] (active) | -48.9% [100 µM] (active) | -64.7% [100 µM] (active) | -67.4% [100 µM] (active) | -54.2% [100 µM] (active) | -41.2% [100 µM] (active) | -55.3% [100 µM] (active) | -36.4% [100 µM] (active) | 3.83% [100 µM] (active) | -84.9% [100 µM] (active) | -75% [100 µM] (active) | -52.5% [100 µM] (active) | -37.2% [100 µM] (active) | -64.4% [100 µM] (active) | -68.1% [100 µM] (active) | -58.6% [100 µM] (active) | -24.4% [100 µM] (active) |
| COc1ccc(-c2cc(-c3ccccc3)nc(NCCNc3ccnc4cc(Cl)ccc34)n2)cc1 | -77.2% (active) | -37.9% (active) | -81% (active) | -83.8% (active) | -60% (active) | -77.4% (active) | -61.9% (active) | -75.5% (active) | -81.7% (active) | -80.8% (active) | -73.8% (active) | -47.1% (active) | -77.1% (active) | -89.8% (active) | -87% (active) | -40.1% (active) | -75.4% (active) | -81.7% (active) | -78.8% (active) | -78.7% (active) |
| Cc1cccc(C[C@H](NC(=O)Nc2ccc(Cl)cc2F)C(=O)N[C@@H]2C(=O)N3C[C@H](OC(=O)CCN(C)C)C[C@H]3C(=O)N3CCCC[C@H]3C(=O)N[C@@H](C)C(=O)N3C[C@H](C)C[C@H]3C(=O)O[C@H]2C)c1 | 34.4% | 28% | 59.2% | 35% | 13.6% | 19.1% | 24.6% | 25.4% | 22.5% | 9.51% (active) | 23.7% | 15.8% | 27.1% | 1.21% (active) | 18.7% | 24.8% | 7.95% (active) | 35.6% | 16.3% | 16.5% |
| COC(=O)[C@]1(C)CC[C@]2(C)CC[C@]3(C)C(=CC(=O)[C@@H]4[C@@]5(C)CCC(=O)NC(C)(C)[C@@H]5CC[C@]43C)[C@@H]2C1 | -77.5% [100 µM] (active) | -58.3% [100 µM] (active) | 29.1% [100 µM] | -70.8% [100 µM] (active) | -17.2% [100 µM] (active) | -85.6% [100 µM] (active) | -73.4% [100 µM] (active) | 9.53% [100 µM] (active) | -70.9% [100 µM] (active) | -51.2% [100 µM] (active) | -24.1% [100 µM] (active) | 4.37% [100 µM] (active) | -76.4% [100 µM] (active) | -80.2% [100 µM] (active) | -85.5% [100 µM] (active) | -55.3% [100 µM] (active) | -70.6% [100 µM] (active) | -85% [100 µM] (active) | -30.3% [100 µM] (active) | -39.1% [100 µM] (active) |
